Among all 400,000 compounds or so, about 3,700 (0.93%) were called active. Roughly 3% stayed inconclusive and do not appear here. The call rests on the fitted dose curve; in most records, active means well fitted inhibition curve with a large enough effect; inconclusive means small, poorly fitted or top-dose-only effect, or another doubt; inactive means no such curve, though single readings can be large or run the other way. The sample as a whole holds a higher share of actives than the screen did.
On the % scale 0 is the no-effect control and ±100 the full control effect; potency means the concentration at half of the fitted maximal effect.

Vitamin D3 receptor (Homo sapiens), sequence (P11473 whole entry, looked up): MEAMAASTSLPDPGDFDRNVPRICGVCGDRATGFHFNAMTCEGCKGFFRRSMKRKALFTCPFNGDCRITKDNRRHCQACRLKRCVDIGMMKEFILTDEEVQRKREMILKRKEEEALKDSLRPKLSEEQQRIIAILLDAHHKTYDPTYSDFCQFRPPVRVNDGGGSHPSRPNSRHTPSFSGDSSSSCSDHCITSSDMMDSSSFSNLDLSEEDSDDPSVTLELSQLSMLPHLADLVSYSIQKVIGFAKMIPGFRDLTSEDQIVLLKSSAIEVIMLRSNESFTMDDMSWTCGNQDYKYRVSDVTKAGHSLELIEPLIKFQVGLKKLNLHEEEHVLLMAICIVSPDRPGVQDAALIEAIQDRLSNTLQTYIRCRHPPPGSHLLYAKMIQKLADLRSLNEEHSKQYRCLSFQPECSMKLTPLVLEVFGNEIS

For this assay, the target named is Vitamin D3 receptor (Homo sapiens) (UniProt P11473). The experiment in a line: Inhibitors of the vitamin D receptor (VDR): qHTS. As to conditions: VDR-SRC2-3 peptide fluorescence polarization, 2 h; max response, negative = inhibition: active compounds read low. From the text:
The vitamin D receptor (VDR) is a ligand-activated transcription factor and is partially responsible for the regulation of the endocrine system. This includes the transcriptional regulation of genes involved in the production of the parathyroid hormone (PTH) and the regulation of the blood calcium level. High levels of PHT can cause hypercalcemia in the case of primary and tertiary hyperparathyroidism. The VDR-mediated gene regulation, activated by its ligand 1,25-dihydroxyvitamin D3 (1,25-(OH)2D3), is governed by the recruitment of coactivators. Our hypothesis is that small molecules, with the ability to inhibit the interaction between VDR and certain coactivators, are able to selectively modulate VDR-mediated transcription. Our long term objective is the application these VDR-coactivator inhibitors to study the role of VDR-coactivator binding for specific VDR regulated genes. Ultimately, these molecules can be developed into new treatments for hypercalcemic hyperparathyroidism. No small molecule or non-peptide inhibitors are known for the VDR-coactivator interaction.
In a collaboration between the University of Wisconsin, Milwaukee and the NIH Chemical Genomics Center (NCGC) a HTS-compatible enzymatic assay was developed. The assay uses fluorescence polarization as its read-out to measure the inhibition between VDR and coregulator peptide SRC2-3 exerted by small molecules. This assay was used to screen the NIH Molecular Libraries Small Molecule Repository (MLSMR).
NIH Chemical Genomics Center [NCGC]
NIH Molecular Libraries Probe Centers Network [MLPCN]
Assay Submitter (PI): Alexander Arnold, University of Wilwaukee
Both solutions are kept at 4 deg C and protected from light and dispensed using a Kalypsys dispenser. Then 23nl of compounds and controls are added with Kalypsys pintool. […] Plate is centrifuged at 1000 RPM for 15 seconds to remove any residual bubbles. The plate is then incubate at ambient room temperature for 2 hours.
For `CCOc1ccc(NC(=O)c2c(NC(=O)Cc3ccccc3)sc3c2CCCCC3)cc1`, the Potency is 17.8 µM (active). As to `COCCn1c(=O)c(-c2cc(F)cc(F)c2)nc2cnc(N3CCNCC3)nc21`, the max response, negative = inhibition was -11.9% (inactive). As for `CCOc1ccc(C(=O)CCC(=O)Nc2ccncc2)cc1`, the max response, negative = inhibition was -4.74% (inactive).

Turning to `Cc1ccc(C(=O)N2CCCC2)c(F)c1F`, the Potency is 44.7 µM (active).

On to `COc1cc2c(cc1OC)CC(=O)N(CCCN(C)C[C@H]1Cc3cc(OC)c(OC)cc31)CC2`, for which the max response, negative = inhibition is 7.93% (inactive). Still for that read-out and setting: for `CCCCc1nnc(NC(=O)CSc2nc(C)cc(=O)[nH]2)s1` the value was -6.96% (inactive); for `CC(=O)N1CCN(C(=O)c2cc(-c3ccc(C)o3)nc3ccccc23)CC1`, -3.82% (inactive); for `CCCCNC(=O)Cn1c(SCc2cccc(Cl)c2)nc2ccncc21`, -15.1% (inactive).

On to `CCNCCC(=O)N1c2ccccc2Sc2ccc(NC(=O)OCC)cc21`, for which the max response, negative = inhibition is -7.06% (inactive). Still for that read-out and setting: for `CCOC(=O)N1CCc2c(sc(NCc3cccc(F)c3)c2C(=O)Nc2ccccc2OCC)C1` the value was -13.2% (inactive); for `CCCCC(=O)NC(c1ccc(OC)c(OC)c1)c1ccc2cccnc2c1O` (stereo not drawn), 6.08% (inactive). On the same count and under the same terms, for `Cc1cccc(N2CCN(C(=O)c3oc(=O)c4ccccc4c3-c3ccccc3)CC2)c1C` the value was -3.42% (inactive); for `Cc1cccc(Nc2cc(C)nc(-n3nc(C)cc3C)n2)c1`, 8.15% (inactive). In the case of `CCOC(=O)c1cc(NC(=O)c2ccc(F)cc2)c(=O)n2c1oc1ccccc12`, the max response, negative = inhibition is 4.45% (inactive).

On to `NCCCNC(=S)NCCCN(Cc1ccc(Cl)cc1)c1ccc(Br)cn1`, for which the max response, negative = inhibition is -24.7% (inactive). The same measure, in the same setting: for `Cc1cccc(-c2nc(SCc3ccc(Br)cc3)n3[nH]c(=O)cc3n2)c1` the value was 11.8% (inactive). Still for that read-out and setting: for `Cc1ccc(Sc2cc(C(=O)c3ccccc3C(=O)O)ccc2[N+](=O)[O-])cc1` the value was -16.9% (inactive); for `CCc1nnc(SCC(=O)Nc2cc(OC)ccc2OC)nc1CC`, 8.11% (inactive).

`Cc1cc(C(=O)Nc2cccc(C(F)(F)F)c2)c2c(C)nn(-c3cccc(F)c3)c2n1`: the max response, negative = inhibition is -0.555% (inactive). For `Nc1ccc2nc3c(=O)[nH]c(=S)[nH]c3nc2c1`, the Potency is 79.4 µM (active). As for `CCc1nnc(NC(=O)C2CCN(C(=O)c3ccccc3C)CC2)s1`, the max response, negative = inhibition is 0.925% (inactive). Same read-out and setting: for `CC(C)(C)c1ccc(S(=O)(=O)N2CCN(C(=O)c3cc(-c4ccc(Br)cc4)n[nH]3)CC2)cc1` the value was 0.49% (inactive).

Turning to `CCCCc1ccc(NC(=O)CN2C(=O)NC(Cc3ccccc3)C2=O)cc1` (stereo not drawn), the max response, negative = inhibition is 3.7% (inactive). Still for that read-out and setting: then `Cc1cccc2nc(-c3ccc(Cl)s3)c(Nc3ccc4c(c3)OCCO4)n12`, with -14.5% (inactive); and `Cc1ccc(-c2nn3c(=O)cc(CN4CCN(S(=O)(=O)c5ccc(Cl)cc5)CC4)nc3s2)cc1`, with 6.31% (inactive).

As to `COC(=O)c1sc(-c2ccc(C(C)(C)C)cc2)cc1NC(=O)/C=C/C(=O)O`, the Potency is 28.2 µM (active). `Cc1ccc(-c2cc(-c3coc4ccccc4c3=O)c3c(n2)-c2cc(Cl)ccc2OC3)cc1`: the max response, negative = inhibition was 2.47% (inactive).

Regarding `Cc1cccc(C(CC(=O)NCC2(c3ccccc3)CCCC2)c2ccccc2)c1O` (stereo not drawn), the max response, negative = inhibition was -3.18% (inactive). On the same count and under the same terms, then `COc1ccc(S(=O)(=O)Nc2ccccc2C(=O)N2CCCC2)cc1C`, with 4.61% (inactive); and `CCOc1ccc(S(=O)(=O)N2CCN(C(=S)NCC3CCCO3)CC2)cc1` (stereo not drawn), with 28.2% (inactive); and `Cn1cc(-c2nc3cnc(N4CCNCC4)nc3n(CCC#N)c2=O)c2ccccc21`, with -5.94% (inactive). In the case of `O=C1/C(=C\c2ccc(O)cc2)CCC1CNc1ccc(Cl)cc1` (stereo not drawn), the Potency is 79.4 µM (active).

As for `Cc1ccc(SCC(=O)N2CCN(c3ccc(F)cc3)CC2)cc1`, the max response, negative = inhibition is 9.21% (inactive). The same measure, in the same setting: then `Cc1ccccc1CSc1nc2c([nH]c3ccccc32)c(=O)n1C`, with 2.18% (inactive). On the same count and under the same terms, then `CCNc1ncc2ncc(=O)n(CCc3ccccc3)c2n1`, with -21% (inactive); and `CC1CN(Cc2ccco2)C(=S)N(c2ccccc2)C1=O` (stereo not drawn), with 8.1% (inactive). With `Nc1nc2nc(Cl)[nH]c2c(=O)[nH]1`, the max response, negative = inhibition was -11.6% (inactive).

As for `Cc1cccc(Oc2c([N+](=O)[O-])c(=O)n(C)c3ccccc23)c1`, the Potency is 39.8 µM (active). On to `CC1CCN(C(=S)c2cccc(O)c2)CC1`, for which the max response, negative = inhibition is -26.6% (inactive). The same measure, in the same setting: then `COc1ccc(-c2nc3nc(C)cc(C)n3c2Nc2c(C)cccc2C)cc1`, with -18.2% (inactive). Same read-out and setting: for `O=C(Nc1ccccc1N1CCCC1)c1ccc2ccccc2c1` the value was -2.28% (inactive); for `COc1ccc(Cc2n[nH]c(=S)n2NC(=O)Nc2ccc(C)cc2)cc1`, -6.31% (inactive). With `COc1ccc(Br)cc1/C=N/Nc1ccc(S(=O)(=O)Nc2ccccc2C(=O)O)cc1[N+](=O)[O-]`, the Potency was 79.4 µM (active). As to `CCS(=O)(=O)c1ncc(N(Cc2ccc(F)cc2)Cc2ccco2)c(C(=O)Nc2cc(C)ccc2C)n1`, the max response, negative = inhibition was -5.22% (inactive). Still for that read-out and setting: for `COc1ccc(-c2nc(CN3CCC(C(=O)NCc4ccccc4)CC3)c(C)o2)cc1OC` the value was -18.6% (inactive). Consider `NC(=O)C1(C(N)=O)OC1c1ccc(Cl)cc1Cl` (stereo not drawn), for which the Potency was 14.1 µM (active). For the molecule `CN(C)c1ccc(N/C=C/C(=O)C(F)(F)F)cc1`, the Potency was 25.1 µM (active). For the molecule `CSc1nc(N(C)NC(=O)c2cccc(C)c2)c2ccccc2n1`, the max response, negative = inhibition is 6.12% (inactive). For `COc1ccc(CCN2C(=O)C(C)=C(C)C2=O)cc1OC`, the max response, negative = inhibition is -14.3% (inactive). Regarding `CN(C)c1cccc(C(=O)Nc2nc3ccc(S(=O)(=O)NC(C)(C)C)cc3s2)c1`, the max response, negative = inhibition was 8.63% (inactive). Still for that read-out and setting: then `Cc1ccccc1NC(=O)Cn1cc(C(=O)C2CC2)c2ccccc21`, with 8.49% (inactive).

As for `O=C(Nc1cccc(F)c1)c1cc(-c2ccco2)nc2ccccc12`, the max response, negative = inhibition was -14.8% (inactive). On to `COc1ccccc1N1CCN(/N=C\C(Br)=C\c2ccccc2)CC1`, for which the Potency is 44.7 µM (active). For the molecule `CCOc1ccc(S(=O)(=O)Nc2ccc3oc4c(c3c2)CC(C)CC4)cc1` (stereo not drawn), the max response, negative = inhibition is -17.2% (inactive). Still for that read-out and setting: then `NS(=O)(=O)c1ccc(NC(=O)CSc2nnc3c(n2)[nH]c2ccccc23)cc1`, with 5.25% (inactive); and `CC(=O)OC1=C(C(C)=O)N(Cc2ccccc2)S(=O)(=O)c2ccccc21`, with 8.35% (inactive). As to `COc1cc(C(=O)N2CCN(c3ccc(Nc4ccc(C)cc4)nn3)CC2)cc(OC)c1OC`, the max response, negative = inhibition is 13.1% (inactive). On the same count and under the same terms, then `COc1ccc(-c2nc(Cn3c(=O)cc(C)c4c(C)nn(-c5ccccc5)c43)c(C)o2)c(OC)c1`, with 3.2% (inactive). For the molecule `COc1ccccc1Nc1nc(N)nc(N)c1S(=O)(=O)c1ccccc1`, the max response, negative = inhibition was 15.2% (inactive).

`Cc1[nH][nH]c(=O)c1C(c1ccc(-c2ccc(Cl)cc2)o1)c1c(C)[nH][nH]c1=O`: the Potency is 79.4 µM (active). With `O=c1cc(CO)oc(C(Nc2cccc(C(F)(F)F)c2)c2ccccn2)c1O` (stereo not drawn), the Potency is 50.1 µM (active). As for `O=C(Nc1ccccc1Cl)/C(Cl)=C(\Cl)S(=O)c1ccccc1` (stereo not drawn), the Potency is 3.98 µM (active). As for `C=CC(=O)c1ccc2ccccc2c1`, the Potency was 1.78 µM (active). Regarding `CCCCCCCCCc1ccc(OCCOCCOCCOCCOCCOCCOCCOCCOCCO)cc1`, the max response, negative = inhibition was 1.96% (inactive). On the same count and under the same terms, then `Cc1ccc(NC(=O)CSc2nc3c([nH]c4ccccc43)c(=O)n2-c2ccccc2)cc1Cl`, with 5.44% (inactive). Still for that read-out and setting: for `CCCOC(=O)c1ccc(N2C(=O)c3ccccc3C2=O)cc1` the value was -19.4% (inactive).

Turning to `Cc1csc(-c2coc3cc(O[C@@H]4O[C@H](CO)[C@@H](O)[C@@H](O)[C@H]4O)ccc3c2=O)n1`, the max response, negative = inhibition was 9.43% (inactive). Same read-out and setting: then `O=c1cc2nc(-c3ccccc3)nc(SCCOc3ccc(Cl)cc3)n2[nH]1`, with 11.1% (inactive). As to `COc1ccccc1CNc1ncnc2ccc(-c3ccc4c(c3)OCO4)cc12`, the max response, negative = inhibition was -6.36% (inactive). On the same count and under the same terms, then `O=C(Nc1nc2ccc(F)cc2s1)c1nc(SCc2ccccc2F)ncc1Cl`, with -2.57% (inactive).

For the molecule `COC(=O)/C=C\C(=O)Nc1cccc([N+](=O)[O-])c1`, the Potency was 22.4 µM (active). Consider `O=C(CN1CCC(O)(c2ccccc2)CC1)Nc1ccc2c(c1)OCCO2`, for which the max response, negative = inhibition was 0.904% (inactive). The same measure, in the same setting: for `CC(C)(C)c1ccc(C(=O)Nc2ccc3c(c2)CCCN3C(=O)c2cccs2)cc1` the value was -1.02% (inactive); for `Nc1scc[n+]1Cc1cccc2cccnc12`, 4.69% (inactive). `Cc1ccc(NC(=O)C2CCN(S(=O)(=O)c3cc(-c4noc(C)n4)ccc3C)CC2)c(C)c1`: the max response, negative = inhibition is 14.7% (inactive). Still for that read-out and setting: for `Cc1csc(NC(=O)c2ccc(-c3ccc(Cl)cc3Cl)o2)n1` the value was -1.72% (inactive); for `Cc1ccc(-c2nnc3ccc(SCC(N)=O)nn23)cc1`, -9.24% (inactive); for `Cc1nn2c(=O)cc(COC(=O)c3cccc(NC(=O)COc4ccccc4Cl)c3)nc2s1`, 9.23% (inactive). The same measure, in the same setting: then `CCCCC/C=C\C/C=C\CCCCCCCCCC(N)=O`, with -2.13% (inactive); and `CCCCCCCC[C@@H](O)/C=C/C=C/C=C\[C@@H](O)CCCC(=O)O`, with 10.9% (inactive); and `O=C(Nc1ccc2nc(SCCOc3ccccc3Cl)sc2c1)c1ccco1`, with 5.06% (inactive). With `CCOc1ccc(NC(=O)C2CCN(S(=O)(=O)c3cc(-c4noc(C)n4)ccc3C)CC2)cc1`, the max response, negative = inhibition is 15.5% (inactive). Still for that read-out and setting: for `COc1ccc(C(=O)CSc2c(C(C)C)cnc3c2c(=O)n(C)c(=O)n3C)cc1` the value was -4.32% (inactive). On the same count and under the same terms, for `O=C(Cn1nc(C(F)(F)F)c2c1CCCC2)Nc1ccc(Cl)cc1` the value was 4.81% (inactive).

Regarding `CC(Sc1nnnn1C1CCCCC1)C(=O)O` (stereo not drawn), the Potency is 79.4 µM (active). Regarding `COC(=O)c1cccc(-n2[nH]nnc2=S)c1`, the Potency was 79.4 µM (active). On to `Cc1cccc(NC(=O)CSc2nc(-c3ccco3)cc(C(F)(F)F)n2)c1C`, for which the max response, negative = inhibition was -20.2% (inactive). The same measure, in the same setting: for `COc1ccc(CCNC(=O)c2ccc(CSCc3ccc(C)cc3)o2)cc1OC` the value was 9.55% (inactive).

The values are drawn from PubChem BioAssay AID504847 (National Center for Advancing Translational Sciences (NCATS), 2011).
